In PubChem BioAssay (NCATS):
Inconclusive results are not listed. Entries that show only a call come without a potency. Activity calls are given as the source filed them. Calls come from the whole dose curve; as a rule, active = well fitted inhibition curve with a large enough effect; inconclusive = small, poorly fitted or top-dose-only effect; inactive = flat fitted curve, though single readings scatter.

Target: Aldehyde dehydrogenase, mitochondrial (Homo sapiens) (UniProt P05091)
Test: qHTS for Inhibitors of the Aldehyde Dehydrogenase Family (ALDH2) Primary screen (AID 2061308); note: nearly all actives have a fitted effect of over 55% in size
Settings: ALDH2 enzyme inhibition qHTS, 1536-well; series mostly up to 56 µM

| SMILES | Potency |
| --- | --- |
| CC(C)(C(=O)NCC(F)(F)C(F)(F)F)C(=O)NC1C(=O)Nc2ccccc2-c2ccccc21 (configuration not stated) | inactive |
| NC(=O)C(CCC(F)(F)F)N(Cc1ccc(-c2ncon2)cc1F)S(=O)(=O)c1ccc(Cl)cc1 (configuration not stated) | inactive |
| CC(C)(C)CC(C)(C)c1ccc(OCCOCC[N+](C)(C)Cc2ccccc2)cc1 | inactive |
| CCCc1cc(C)[nH]c(=O)c1CNC(=O)c1cc(-c2ccc(N3CCN(C(C)C)CC3)nc2)cc2c1cnn2C(C)C | inactive |
| COc1cc2c(cc1-c1c(C)noc1C)ncc1[nH]c(=O)n(C(C)c3ccccn3)c12 (configuration not stated) | inactive |
| CCS(=O)c1nc(-c2cccc(OCc3ccccc3)c2)cc(C(F)(F)F)n1 (configuration not stated) | inactive |
| CC[C@H](C)[C@H]1O[C@]2(CC[C@@H]1C)C[C@@H]1C[C@@H](C/C=C(\C)[C@@H](O[C@H]3C[C@H](OC)[C@@H](O[C@H]4C[C@H](OC)[C@@H](O)[C@H](C)O4)[C@H](C)O3)[C@@H](C)/C=C/C=C3\CO[C@@H]4[C@H](O)C(C)=C[C@@H](C(=O)O1)[C@]34O)O2 | inactive |
| Fc1ccc(C2CCNC[C@H]2COc2ccc3c(c2)OCO3)cc1 (some centres not stated) | inactive |
| CC[C@H]1OC(=O)[C@H](C)[C@@H](O[C@H]2C[C@@](C)(OC)[C@@H](O)[C@H](C)O2)[C@H](C)[C@@H](O[C@@H]2O[C@H](C)C[C@H](N(C)C)[C@H]2O)[C@](C)(O)C[C@@H](C)C(=O)[C@H](C)[C@H]2OC(=O)O[C@@]21C | inactive |
| COc1cc(C(=O)O)ccc1NC(=O)C1NC(CC(C)(C)C)C(C#N)(c2ccc(Cl)cc2F)C1c1cccc(Cl)c1F (configuration not stated) | inactive |
| O=C(c1ccccc1)c1ccc2nc(NC(=O)c3csc(C4CCN(c5ncnc6ccsc56)CC4)n3)[nH]c2c1 | inactive |
| CC(Oc1cc(-n2cnc3ccc(CN4CCN(C)CC4)cc32)sc1C(N)=O)c1ccccc1C(F)(F)F (configuration not stated) | inactive |
| CC1CCN(C(c2ccc(F)cc2)c2ccc(C(C)C(=O)O)cc2-c2ccc(C(F)(F)F)cc2)CC1 (configuration not stated) | inactive |
| N#Cc1ccc(COc2ccc(-c3cccc4nc(NC(=O)C5CC5)nn34)cc2)cn1 | inactive |
| O=C(NC1CCN(CCCCC2(C(=O)NCC(F)(F)F)c3ccccc3-c3ccccc32)CC1)c1ccccc1-c1ccc(C(F)(F)F)cc1 | inactive |
| COc1ccc2nc(-c3cc(OC)c(OC)c(OC)c3)cc(C(=O)NCC(=O)Nc3ccc(C(C)=O)cc3)c2c1 | inactive |
| COc1cc(/C=C/C(=O)N2CCN(CC(=O)N3CCCC3)CC2)cc(OC)c1OC | inactive |
| CCCSc1nc(N[C@@H]2C[C@H]2c2ccc(F)c(F)c2)c2nnn([C@@H]3C[C@H](OCCO)[C@@H](O)[C@H]3O)c2n1 | inactive |
| CCN(CC)CCN(Cc1ccc(-c2ccc(C(F)(F)F)cc2)cc1)C(=O)Cn1c(SCc2ccc(F)cc2)nc(=O)c2c1CCC2 | inactive |
| Cc1ccc(O)cc1Nc1ccnc(Nc2cccc(C(N)=O)c2)n1 | inactive |
| Cc1cn(-c2cc(NC(=O)c3ccc(C)c(Nc4nccc(-c5cnccn5)n4)c3)cc(C(F)(F)F)c2)cn1 | inactive |
| Fc1ccc(-n2cc(CCCCN3CCC4(CC3)OCc3ccccc34)c3ccccc32)cc1 | inactive |
| CC(C)C1CCC(C(=O)N[C@@H](Cc2ccccc2)C(=O)O)CC1 (some centres not stated) | inactive |
| CC(C)Oc1ccc(C(=O)NC(CNC(=O)CN(C)C)Cc2ccc(-c3cn4cccc(C(C)O)c4n3)cc2)cc1Cl (configuration not stated) | inactive |
| CN(C)C(=O)COC(=O)c1cc(-c2ccc(C3CCNCC3)cc2)c2ccc(-c3ccc(C(F)(F)F)cc3)cc2c1 | inactive |
| CCC(=C(c1ccc(OCCN2CCCC2)cc1)c1ccc(OCCN2CCCC2)cc1)c1ccccc1 | inactive |
| CN(C)C(CCOc1cccc2ccccc12)c1ccccc1 (configuration not stated) | inactive |
